Values joined by “and” are separate entries in the source; they are usually repeats but may differ in a detail not shown here. Identical values can stand only once. Among all 5,500 compounds or so, about 2,000 (36%) were called active. Roughly 18% stayed inconclusive and do not appear here. No stated cut-off is given here; in the data, active means normalized growth mostly below about 0.91 (no sharp cut-off); inconclusive means no clear call, values can overlap the other calls; inactive means mostly above about 0.92. The list shows a part of the results.
Assay: chemical genetic growth profiling, strain panel (AID 1159580);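 further: tested at 20 µM; growth read once vehicle control cultures reached saturation at 30 °C; 1 = growth at the plate median or of vehicle wells; lower values mean less growth of the strain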
Details: S. cerevisiae deletion strains, growth OD

Measured: normalized growth

CC(=O)O[C@@H]1CC2C(C)(C)[C@H](O)CC[C@]2(C)C2CC[C@@]3(C)[C@H](c4ccoc4)OC(=O)C4OC43[C@@]21C (stereo partly specified)
inactive: locus YAL021C, strain ccr4, hits give low values 0.991 | locus YAL026C, strain drs2, hits give low values 1.03 | locus YAL030W, strain snc1, hits give low values 1.01 | locus YBL061C, strain skt5, hits give low values 1.01 | locus YBR009C, strain hhf1, hits give low values 1.04 | locus YBR021W, strain FUR4, hits give low values 0.974 | locus YBR023C, strain chs3, hits give low values 1.02 | locus YBR171W, strain sec66, hits give low values 1.02 | locus YBR229C, strain ROT2, hits give low values 0.957 | locus YBR231C, strain swc5, hits give low values 1.02 | locus YBR279W, strain paf1, hits give low values 1.01 | locus YCL011C, strain gbp2, hits give low values 1.01 | locus YCL016C, strain dcc1, hits give low values 1.02 | locus YCL029C, strain bik1, hits give low values 0.993 | locus YCL061C, strain MRC1, hits give low values 1.02 | locus YCL069W, strain vba3, hits give low values 1 | locus YCR088W, strain abp1, hits give low values 1.01 | locus YDL005C, strain med2, hits give low values 1.02 | locus YDL035C, strain GPR1, hits give low values 0.984 | locus YDL040C, strain nat1, hits give low values 1 | locus YDL074C, strain BRE1, hits give low values 1 | locus YDL101C, strain DUN1, hits give low values 0.998 | locus YDL134C, strain PPH21, hits give low values 1.03 | locus YDL185W, strain tfp1, hits give low values 0.97 | locus YDL192W, strain arf1, hits give low values 0.999 | locus YDR001C, strain nth1, hits give low values 1.01 | locus YDR069C, strain doa4, hits give low values 1.04 | locus YDR101C, strain arx1, hits give low values 0.967 | locus YDR137W, strain rgp1, hits give low values 1.02 | locus YDR159W, strain sac3, hits give low values 1.05 | locus YDR162C, strain NBP2, hits give low values 0.999 | locus YDR195W, strain ref2 1.03 | locus YDR297W, strain sur2, hits give low values 1.01 | locus YDR318W, strain mcm21, hits give low values 0.996 | locus YDR334W, strain swr1, hits give low values 1.01 | locus YDR335W, strain msn5, hits give low values 1.03 | locus YDR388W, hits give low values 1 | locus YDR392W, strain spt3, hits give low values 0.834 | locus YDR502C, strain sam2, hits give low values 1.01 | locus YEL003W, strain gim4, hits give low values 1.03 | locus YEL037C, strain rad23, hits give low values 1.01 | locus YEL061C, strain CIN8 (second series), hits give low values 1.02 | locus YER015W, strain faa2, hits give low values 1.01 | locus YER016W, strain bim1, hits give low values 1.02 | locus YER110C, hits give low values 0.98 | locus YER111C, strain swi4, hits give low values 1.02 | locus YER155C, strain BEM2 (second series), hits give low values 1.03 | locus YER155C, strain BEM2, hits give low values 1.01 | locus YER167W, strain BCK2, hits give low values 0.996 | locus YFR010W, strain ubp6, hits give low values 1.04 | locus YGL078C, strain dbp3, hits give low values 1.01 | locus YGL086W, strain mad1, hits give low values 0.984 | locus YGL167C, strain pmr1, hits give low values 1.01 | locus YGL173C, strain kem1, hits give low values 1.01 | locus YGL227W, strain vid30, hits give low values 1.02 | locus YGL240W, strain doc1, hits give low values 1.04 | locus YGL248W, strain PDE1, hits give low values 1.01 | locus YGL253W, strain hxk2, hits give low values 0.997 | locus YGR135W, strain pre9, hits give low values 1.05 | locus YGR252W, strain gcn5, hits give low values 1.04 | locus YHR013C, strain ard1, hits give low values 1.02 | locus YHR027C, strain rpn1, hits give low values 1.01 | locus YHR030C, strain SLT2, hits give low values 1.07 | locus YHR079C, strain IRE1 (second series), hits give low values 0.983 | locus YHR079C, strain IRE1, hits give low values 1.05 | locus YHR094C, strain hxt1, hits give low values 0.989 | locus YHR129C, strain ARP1, hits give low values 1.01 | locus YHR142W, strain chs7, hits give low values 0.939 | locus YHR200W, strain rpn10, hits give low values 0.996 | locus YIL066C, strain RNR3, hits give low values 0.973 | locus YIL073C, strain SPO22, hits give low values 0.958 | locus YIL125W, strain kgd1, hits give low values 0.962 | locus YIR030C, strain dcg1, hits give low values 0.988 | locus YJL092W, strain hpr5, hits give low values 1.02 | locus YJL095W, strain BCK1 (second series), hits give low values 1.02 | locus YJL095W, strain BCK1, hits give low values 1.06 and 1.08 | locus YJL115W, strain asf1, hits give low values 1.02 | locus YJL129C, strain trk1, hits give low values 1 | locus YJL134W, strain LCB3, hits give low values 0.991 | locus YJL154C, strain vps35, hits give low values 0.999 | locus YJL164C, strain tpk1, hits give low values 1.02 | locus YJL166W, strain qcr8, hits give low values 1.02 | locus YJL168C, strain set2, hits give low values 0.996 | locus YJL187C, strain SWE1 (second series), hits give low values 1.02 | locus YJL187C, strain SWE1, hits give low values 1.01 | locus YJR043C, strain POL32, hits give low values 0.977
